The results in this text go back to PubChem BioAssay (NCATS).

Values joined by “and” are separate entries in the source; they are usually repeats but may differ in a detail not shown here. Identical values can stand only once. Records with an inconclusive call do not appear. Active and inactive are the calls of the source. Unless noted, the call rests on the fitted dose curve.

The target in assay [1] is Bile acid receptor (Homo sapiens) (UniProt Q96RI1). Description: qHTS assay for small molecule antagonists of farnesoid X receptor signaling (AID 588526). Further: on the % scale 0 is the no-effect control and ±100 the full control effect. In a few lines: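 Concentration-response titrations were fitted to the Hill equation for half-maximal inhibition and maximal response, with data normalised to 50 uM chenodeoxycholic acid and DMSO control wells. Cells: FXR-UAS-bla HEK293T, dialyzed FBS.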
A general note: Quantitative high-throughput screening tests each substance at several concentrations.

The target of assay [2] is Glucocorticoid receptor (Homo sapiens) (UniProt P04150). Description: qHTS assay for small molecule agonists of glucocorticoid receptor signaling (AID 588532; active means well fitted curve in the direction sought with a large enough effect in the signal ratio, with a control signal flat; the % refers to the signal ratio;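 further: 100% = dexamethasone at 0.1 µM and 0% = DMSO only wells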). The following applies: HeLa MMTV-bla, beta-lactamase ratio, agonist, 18 h; stronger effect = higher value; percent of dexamethasone control, DMSO zero. The essentials:
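Stimulation of a glucocorticoid response element-driven beta-lactamase gene was measured in HeLa cells. Responses were scaled between DMSO basal and 0.1 uM dexamethasone, then fitted for half-maximal stimulation.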

Assay [3] shares this target. Description: qHTS assay for small molecule antagonists of glucocorticoid receptor signaling (AID 588533; active means well fitted inhibition curve with a large enough effect in the signal ratio, with a control signal flat, not every such curve was filed as active; the % refers to the signal ratio;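 further: cells stimulated with 2 nM dexamethasone as agonist; on the % scale 0 is the no-effect control and ±100 the full control effect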). The essentials:
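Antagonist-mode qHTS: compound titrations added to GRE-bla HeLa cells, then dexamethasone 2 nM final; 18 h, 37 C. CCF4 FRET fluorescence normalized to dexamethasone and DMSO; IC50 from Hill fit.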

The target in assay [4] is Peroxisome proliferator-activated receptor gamma (Homo sapiens) (UniProt P37231). Description: qHTS assay for small molecule agonists of peroxisome proliferator-activated receptor gamma signaling (AID 588536; active means well fitted curve in the direction sought with a large enough effect in the signal ratio, with a control signal flat, not every such curve was filed as active; the % refers to the signal ratio;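 further: 0% = DMSO basal wells and 100% = rosiglitazone at 2 µM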). In a few lines: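 PPAR-gamma-UAS-bla HEK293 cells in medium with 1% charcoal/dextran-treated FBS were exposed to compounds for 16 h at 37 C. Beta-lactamase activity was read with CCF4 substrate (405 nm excitation, 460/530 nm emission).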

Assay [5] shares this target. The assay can be described thus: qHTS assay for small molecule antagonists of peroxisome proliferator-activated receptor gamma signaling (AID 588537; active means well fitted inhibition curve with a large enough effect in the signal ratio, with a control signal flat, not every such curve was filed as active; the % refers to the signal ratio;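 further: reporter cells co-stimulated with 50 nM rosiglitazone agonist during compound treatment; % of control where 0% means no effect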). In a few lines: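 PPAR-gamma-UAS-bla HEK293 cells (3000/well, 1% charcoal/dextran-stripped FBS) were preincubated 6-6.5 h at 37 C, given titrated compounds, then stimulated with 50 nM rosiglitazone for 16 h. Beta-lactamase activity was read with CCF4 dye; IC50 came from Hill fits.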

Assay [6] concerns the target Vitamin D3 receptor (Homo sapiens) (UniProt P11473). The assay can be described thus: qHTS assay for small molecule antagonists of vitamin D receptor signaling (AID 588541).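 Further: receptor activated by calcitriol during compound treatment; series mostly up to about 77 µM; on the % scale 0 is the no-effect control and ±100 the full control effect.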 In a few lines:
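VDR-UAS-bla HEK293T cells (2000/well, 2% charcoal-stripped FBS) were treated with titrated compounds plus 1-alpha,25-dihydroxyvitamin D3 (50 nM or 3 nM final) for 16 h at 37 C. CCF4 beta-lactamase fluorescence was read; Hill fits gave IC50.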

For assay [7] the target is unchanged. The assay can be described thus: qHTS assay for small molecule agonists of vitamin D receptor signaling (AID 588543).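 Further: 0% = DMSO basal and 100% = reference agonist control.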 The essentials:
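Agonist-mode beta-lactamase reporter: HEK293T VDR-UAS-bla cells in charcoal-stripped 2% FBS, compound series 16 h 37 C, CCF4 2 h RT. EC50 from Hill fit, scaled against DMSO and 50 nM calcitriol control.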

Assay [8] in a line: qHTS assay for small molecule agonists of retinoid X receptor alpha signaling (AID 588544).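 On activation: 0% = DMSO basal wells and 100% = reference agonist.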 The following applies: HEK293T RXRa-UAS-bla, beta-lactamase reporter, 18 h; 530 nm emission.
Assay [9] concerns the target Thyroid hormone receptor beta (Homo sapiens) (UniProt P10828). The assay can be described thus: qHTS assay for small molecule agonists of thyroid hormone receptor beta signaling (AID 588545). The essentials: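 HEK 293 TR-UAS-bla; agonist mode; 18 hrs, 37 C; CCF4, ex 405/em 460 and 530 nm; norm. T3 10 nM = 100%, DMSO = 0%; Hill fit → EC50, efficacy.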
Assay [10] can be described thus: qHTS assay for small molecule antagonists of retinoid X receptor alpha signaling (AID 588546; active means well fitted inhibition curve with a large enough effect in the signal ratio, with a control signal flat, not every such curve was filed as active; the % refers to the signal ratio;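 further: cells stimulated with 9-cis-retinoic acid as agonist; on the % scale 0 is the no-effect control and ±100 the full control effect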). The following applies: HEK293T RXRa-UAS-bla, beta-lactamase ratio, antagonist mode; measured here: W530 green channel, cytotoxicity proxy. The essentials:
(§1)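 Beta-lactamase reporter inhibition, read as CCF4 fluorescence ratio (ex 405, em 460/530 nm) after 2 h at RT. HEK293T UAS-bla cells, 2500/well, were stimulated with 9-cis-RA at 500 or 100 nM final alongside test compound for 18 h at 37 C.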

Assay [11] deals with Retinoic acid receptor RXR-alpha (Homo sapiens) (UniProt P19793). The description is as above. The following applies: HEK293T RXRa-UAS-bla, beta-lactamase ratio, antagonist mode. The essentials: as §1
Assay [12] deals with Thyroid hormone receptor beta (Homo sapiens) (UniProt P10828). Description: qHTS assay for small molecule antagonists of thyroid hormone receptor beta signaling (AID 588547; active means well fitted inhibition curve with a large enough effect in the signal ratio, with a control signal flat, not every such curve was filed as active; the % refers to the signal ratio). The following applies: TR-UAS-bla HEK293, beta-lactamase ratio, antagonist mode, 18 h. In a few lines:
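TR-UAS-bla GripTite HEK293 cells in 2% charcoal/dextran FBS medium were preincubated 4 h at 37 C, given compound (0.59 nM to 92 uM) plus 0.4 nM T3 (final) for 18 h, then CCF4 for 2 h at RT; Hill fit gave IC50.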

Assay [13] can be described thus: qHTS assay for small molecule agonists of the antioxidant response element (ARE) signaling pathway (AID 651741; active means well fitted activation curve with a large enough effect in the signal ratio; the % refers to the signal ratio; further: potency means the concentration at half of the fitted maximal effect; on activation: % of control where 0% means no effect). In a few lines: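 ARE-bla HepG2 cells (beta-lactamase reporter under ARE control) were plated at 2,000 cells/well, preincubated 5 h at 37 C/5% CO2, then treated with DMSO-dissolved compounds for 16 h at 37 C; LiveBLAzer B/G FRET substrate added, fluorescence read after 2 h at room temperature.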

A short description of assay [14]: qHTS assay for small molecule activators of the p53 signaling pathway (AID 651743; active means well fitted activation curve with a large enough effect in the signal ratio, not every such curve was filed as active; the % refers to the signal ratio; further: series mostly up to about 92 µM; % of control where 0% means no effect). The following applies: HCT-116 p53RE-bla, beta-lactamase FRET ratio, 16 h; stronger effect = higher value. The essentials: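 p53RE-bla HCT-116 cells with a stably integrated beta-lactamase reporter under p53 response elements were plated, rested 5 hours at 37 C/5% CO2, then exposed to compounds in DMSO for 16 hours at 37 C. LiveBLAzer B/G FRET substrate was read after 2 hours at room temperature.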

Assay [15] is described as follows: qHTS assay for small molecule activators of the nuclear factor-kappa B (NF-kB) signaling pathway (AID 651749; active means well fitted activation curve with a large enough effect in the signal ratio; the % refers to the signal ratio; further: series mostly up to about 77 µM; % of control where 0% means no effect). The following applies: NF-kB-bla ME-180 cells, beta-lactamase FRET ratio, 16 h; stronger effect = higher value. The essentials: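 ME-180 cells stably carrying a beta-lactamase reporter under an NF-kB response element were exposed to compound or DMSO vehicle for 16 hr at 37C, 5% CO2. Pathway activation was read by FRET, since reporter expression disrupts FRET.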

Assay [16] has as its target Retinoic acid receptor RXR-alpha (Homo sapiens) (UniProt P19793). The assay can be described thus: qHTS assay for small molecule agonists of retinoid X receptor alpha signaling (AID 588544).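 On activation: 0% = DMSO basal wells and 100% = reference agonist.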
Assay [17] deals with Voltage-gated inwardly rectifying potassium channel KCNH2 (Homo sapiens) (UniProt Q12809). Description: qHTS Assay for Small Molecule Inhibitors of the Human hERG Channel Activity (AID 588834; active means well fitted inhibition curve with a large enough effect;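 further: top concentration of the series differs between compounds; on the % scale 0 is the no-effect control and ±100 the full control effect; lower thallium flux fluorescence means stronger hERG block; nearly all actives have a fitted effect of over 50% in size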). In a few lines:
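Kinetic FDSS fluorescence; U2OS + hERG BacMam (~100 virus particles/cell); FluxOR Tl+ flux; ~10 min cpd; AC50 (Hill).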

Assay [18] in a line: qHTS assay for small molecule antagonists of peroxisome proliferator-activated receptor delta signaling (AID 588535; active means well fitted inhibition curve with a large enough effect in the signal ratio, with a control signal flat, not every such curve was filed as active; the % refers to the signal ratio;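 on max response: cells co-treated with a PPAR-delta agonist as stimulator during compound exposure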). The following applies: HEK293T PPARd-UAS-bla, beta-lactamase FRET ratio, 18 h; 460 nm channel. In a few lines: (§2)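 GeneBLAzer PPAR-delta-UAS-bla HEK293T cells in medium with 2% charcoal/dextran FBS were preincubated 5 hrs at 37 C, then given compounds, incubated 18 hrs at 37 C, and read by CCF4 beta-lactamase fluorescence; IC50 from Hill fits.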

For assay [19], the target named is Peroxisome proliferator-activated receptor delta (Homo sapiens) (UniProt Q03181). The description is as above. In a few lines:
as §2

Glucocorticoid receptor (Homo sapiens), sequence (P04150 whole entry, looked up): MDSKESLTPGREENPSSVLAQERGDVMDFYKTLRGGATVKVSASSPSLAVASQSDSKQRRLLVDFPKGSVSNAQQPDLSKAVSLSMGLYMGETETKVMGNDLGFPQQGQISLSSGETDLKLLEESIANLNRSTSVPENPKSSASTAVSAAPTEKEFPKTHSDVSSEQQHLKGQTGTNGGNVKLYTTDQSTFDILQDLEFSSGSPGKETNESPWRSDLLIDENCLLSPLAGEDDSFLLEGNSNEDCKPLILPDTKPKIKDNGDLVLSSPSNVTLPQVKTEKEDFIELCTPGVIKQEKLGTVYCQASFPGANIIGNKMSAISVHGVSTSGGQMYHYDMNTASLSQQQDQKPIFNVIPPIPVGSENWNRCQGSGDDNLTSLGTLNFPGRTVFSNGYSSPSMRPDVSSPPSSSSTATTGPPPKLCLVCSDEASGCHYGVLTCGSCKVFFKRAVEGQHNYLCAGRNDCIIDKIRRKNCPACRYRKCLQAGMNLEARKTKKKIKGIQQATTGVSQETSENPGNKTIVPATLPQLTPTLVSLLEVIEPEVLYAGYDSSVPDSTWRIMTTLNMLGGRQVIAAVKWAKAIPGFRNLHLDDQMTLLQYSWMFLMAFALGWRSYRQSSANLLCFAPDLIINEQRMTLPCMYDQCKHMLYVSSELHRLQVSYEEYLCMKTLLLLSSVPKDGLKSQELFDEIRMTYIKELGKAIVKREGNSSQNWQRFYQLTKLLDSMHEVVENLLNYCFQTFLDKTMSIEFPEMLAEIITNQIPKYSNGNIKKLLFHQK
Thyroid hormone receptor beta (Homo sapiens), sequence (P10828 whole entry, looked up): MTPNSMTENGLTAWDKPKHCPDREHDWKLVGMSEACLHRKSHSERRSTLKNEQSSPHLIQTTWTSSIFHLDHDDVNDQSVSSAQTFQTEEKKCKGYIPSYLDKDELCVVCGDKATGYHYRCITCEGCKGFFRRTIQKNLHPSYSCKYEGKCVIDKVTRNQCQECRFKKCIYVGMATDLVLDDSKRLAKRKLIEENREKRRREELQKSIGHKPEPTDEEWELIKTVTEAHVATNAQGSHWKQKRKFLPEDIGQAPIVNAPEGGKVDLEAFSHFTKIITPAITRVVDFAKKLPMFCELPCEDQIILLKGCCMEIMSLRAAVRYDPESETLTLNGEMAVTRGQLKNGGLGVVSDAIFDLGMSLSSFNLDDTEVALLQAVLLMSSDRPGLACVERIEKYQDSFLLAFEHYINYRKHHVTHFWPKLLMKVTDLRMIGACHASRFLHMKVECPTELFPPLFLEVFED
Voltage-gated inwardly rectifying potassium channel KCNH2 (Homo sapiens), sequence (Q12809 whole entry, looked up): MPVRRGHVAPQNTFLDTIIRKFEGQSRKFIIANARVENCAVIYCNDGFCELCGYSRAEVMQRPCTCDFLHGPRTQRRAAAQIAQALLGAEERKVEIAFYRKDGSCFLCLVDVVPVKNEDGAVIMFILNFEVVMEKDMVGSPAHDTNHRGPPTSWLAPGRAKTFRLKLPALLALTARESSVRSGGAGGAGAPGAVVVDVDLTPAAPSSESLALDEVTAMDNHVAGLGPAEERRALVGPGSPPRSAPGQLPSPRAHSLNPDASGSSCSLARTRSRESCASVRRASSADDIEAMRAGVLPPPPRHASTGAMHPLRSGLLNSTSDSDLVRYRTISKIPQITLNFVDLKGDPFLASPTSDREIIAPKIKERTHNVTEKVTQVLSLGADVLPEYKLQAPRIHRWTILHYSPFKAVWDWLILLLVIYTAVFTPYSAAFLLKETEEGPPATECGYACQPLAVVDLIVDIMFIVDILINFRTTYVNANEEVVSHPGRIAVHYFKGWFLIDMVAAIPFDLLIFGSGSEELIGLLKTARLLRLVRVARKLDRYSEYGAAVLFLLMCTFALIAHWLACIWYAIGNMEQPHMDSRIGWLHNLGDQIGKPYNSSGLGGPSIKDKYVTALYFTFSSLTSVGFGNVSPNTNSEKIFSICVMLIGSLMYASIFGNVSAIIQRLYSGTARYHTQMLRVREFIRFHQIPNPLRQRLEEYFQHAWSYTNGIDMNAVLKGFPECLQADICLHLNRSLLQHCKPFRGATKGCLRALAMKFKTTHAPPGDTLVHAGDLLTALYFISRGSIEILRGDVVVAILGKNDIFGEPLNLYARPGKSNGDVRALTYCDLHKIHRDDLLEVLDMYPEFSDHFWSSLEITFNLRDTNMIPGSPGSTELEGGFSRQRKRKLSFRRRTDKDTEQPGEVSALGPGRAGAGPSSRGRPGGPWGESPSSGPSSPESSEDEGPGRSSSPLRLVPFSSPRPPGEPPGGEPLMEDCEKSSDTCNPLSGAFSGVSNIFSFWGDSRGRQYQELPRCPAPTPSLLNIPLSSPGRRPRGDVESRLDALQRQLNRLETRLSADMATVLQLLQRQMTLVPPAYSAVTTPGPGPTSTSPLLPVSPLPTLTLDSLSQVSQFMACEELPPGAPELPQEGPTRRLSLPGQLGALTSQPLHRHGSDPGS
Retinoic acid receptor RXR-alpha (Homo sapiens), sequence (P19793 whole entry, looked up): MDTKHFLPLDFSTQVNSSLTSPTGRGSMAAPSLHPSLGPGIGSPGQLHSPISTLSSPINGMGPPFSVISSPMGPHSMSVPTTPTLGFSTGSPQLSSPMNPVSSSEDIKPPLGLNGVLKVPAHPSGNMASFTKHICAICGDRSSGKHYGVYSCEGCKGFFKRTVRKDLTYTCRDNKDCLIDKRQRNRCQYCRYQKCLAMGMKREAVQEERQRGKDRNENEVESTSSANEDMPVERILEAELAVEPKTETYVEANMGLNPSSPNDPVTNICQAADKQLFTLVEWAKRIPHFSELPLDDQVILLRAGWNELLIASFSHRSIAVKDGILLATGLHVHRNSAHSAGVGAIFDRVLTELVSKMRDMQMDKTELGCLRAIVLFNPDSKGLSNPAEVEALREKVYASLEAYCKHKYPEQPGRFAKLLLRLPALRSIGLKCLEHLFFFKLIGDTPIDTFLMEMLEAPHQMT
Peroxisome proliferator-activated receptor gamma (Homo sapiens), sequence (P37231 whole entry, looked up): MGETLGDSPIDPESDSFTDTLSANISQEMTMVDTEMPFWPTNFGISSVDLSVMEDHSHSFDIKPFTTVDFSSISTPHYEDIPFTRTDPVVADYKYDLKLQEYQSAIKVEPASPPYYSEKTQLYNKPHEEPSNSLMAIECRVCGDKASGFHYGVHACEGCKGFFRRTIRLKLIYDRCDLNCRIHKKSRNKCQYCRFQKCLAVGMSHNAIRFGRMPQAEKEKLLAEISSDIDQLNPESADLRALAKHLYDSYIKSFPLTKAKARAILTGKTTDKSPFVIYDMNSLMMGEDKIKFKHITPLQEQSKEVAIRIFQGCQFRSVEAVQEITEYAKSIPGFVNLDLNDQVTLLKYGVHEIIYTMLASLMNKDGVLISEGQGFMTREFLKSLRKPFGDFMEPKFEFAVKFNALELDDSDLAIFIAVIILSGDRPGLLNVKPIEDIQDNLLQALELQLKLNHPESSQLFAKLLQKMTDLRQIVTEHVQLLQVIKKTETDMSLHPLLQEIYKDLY
Bile acid receptor (Homo sapiens), sequence (Q96RI1 whole entry, looked up): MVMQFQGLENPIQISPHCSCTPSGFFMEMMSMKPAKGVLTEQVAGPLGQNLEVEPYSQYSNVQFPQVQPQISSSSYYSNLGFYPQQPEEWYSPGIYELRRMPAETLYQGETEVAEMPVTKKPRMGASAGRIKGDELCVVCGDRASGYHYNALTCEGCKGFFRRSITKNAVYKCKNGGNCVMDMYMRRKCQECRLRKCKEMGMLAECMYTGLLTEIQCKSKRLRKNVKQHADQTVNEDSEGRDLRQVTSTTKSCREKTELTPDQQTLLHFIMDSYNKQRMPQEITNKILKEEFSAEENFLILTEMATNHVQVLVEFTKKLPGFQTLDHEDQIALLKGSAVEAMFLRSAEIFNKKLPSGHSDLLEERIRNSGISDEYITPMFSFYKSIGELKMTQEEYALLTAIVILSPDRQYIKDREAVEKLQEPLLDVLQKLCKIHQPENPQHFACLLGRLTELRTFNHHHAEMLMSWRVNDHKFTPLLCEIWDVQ
Vitamin D3 receptor (Homo sapiens), sequence (P11473 whole entry, looked up): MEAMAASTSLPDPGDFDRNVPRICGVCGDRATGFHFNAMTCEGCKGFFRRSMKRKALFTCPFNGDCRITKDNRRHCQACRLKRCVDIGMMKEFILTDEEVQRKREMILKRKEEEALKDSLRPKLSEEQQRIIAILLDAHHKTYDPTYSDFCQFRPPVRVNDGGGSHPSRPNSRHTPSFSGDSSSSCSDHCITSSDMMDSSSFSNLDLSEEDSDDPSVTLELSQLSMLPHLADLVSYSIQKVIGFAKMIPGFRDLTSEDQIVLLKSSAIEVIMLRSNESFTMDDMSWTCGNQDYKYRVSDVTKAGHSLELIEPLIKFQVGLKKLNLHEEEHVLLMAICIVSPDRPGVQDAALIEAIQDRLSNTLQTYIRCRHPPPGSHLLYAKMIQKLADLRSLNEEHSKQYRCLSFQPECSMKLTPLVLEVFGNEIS
Peroxisome proliferator-activated receptor delta (Homo sapiens), sequence (Q03181 whole entry, looked up): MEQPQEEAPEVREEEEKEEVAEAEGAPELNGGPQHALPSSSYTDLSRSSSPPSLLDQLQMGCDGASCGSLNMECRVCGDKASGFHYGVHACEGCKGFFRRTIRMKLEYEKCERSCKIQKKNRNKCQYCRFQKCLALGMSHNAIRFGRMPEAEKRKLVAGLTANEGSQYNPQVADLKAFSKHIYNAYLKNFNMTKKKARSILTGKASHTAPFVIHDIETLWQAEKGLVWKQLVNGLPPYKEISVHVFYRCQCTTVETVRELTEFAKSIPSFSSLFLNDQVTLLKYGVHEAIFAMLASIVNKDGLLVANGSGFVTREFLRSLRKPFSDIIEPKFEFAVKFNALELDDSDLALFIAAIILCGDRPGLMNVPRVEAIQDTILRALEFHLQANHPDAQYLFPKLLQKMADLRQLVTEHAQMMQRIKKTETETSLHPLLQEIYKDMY

`Cc1cc([N+](=O)[O-])ccc1N`: the compound was called inactive in assay [1], in [3], in assay [4], in [5], in assay [6] and in [7]. For the same compound, in [9], the result was inactive. In addition, the activation in assay [2] is -2.44% (inactive); in assay [14] it was -4.49% (inactive); in assay [15], -0.648% (inactive). In addition, the max response in assay [8] was -1.24%; in [10], -8.79%; in [11], 2.58% (inactive). Further, in assay [12], the activity change % (negative = inhibition) is -9.22% (inactive). Moreover, in assay [13], the Potency result was “inactive”.
As for `COc1cccc(N)c1`, the compound was classed as inactive in assay [1], in [6], in assay [7], in [16] and in assay [9]. In addition, the activation was 1.73% (inactive) in assay [2] and -3.72% (inactive) in assay [14]. The max response in [8] stood at 15.1%. Besides, the activity change % (negative = inhibition) in assay [12] was -9.05% (inactive). Besides, the Potency result in assay [17] was “inactive”.
In the case of `CCNc1cc(O)ccc1C`, the compound was called inactive in [1], in assay [6], in assay [7], in assay [16] and in assay [9]. Moreover, the max response was -5.56% in assay [8], -2.01% in [10] and 1.41% (inactive) in assay [11]. In addition, the activity change % (negative = inhibition) in assay [12] is 14.6% (inactive). Further, in assay [17], the Potency entry was “inactive”. Moreover, the Potency in assay [13] is 59.6 µM (active). In assay [14], the activation was -1.04% (inactive).
As to `Nc1nc2ccccc2[nH]1`, the result in [1], in assay [3], in [4], in assay [5], in [6] and in assay [7] was inactive. Further, the call in assay [9] was inactive. Besides, the max response in assay [10] was -22%; in assay [11], -2.52% (inactive). For the same compound, in assay [12], the activity change % (negative = inhibition) is 16% (inactive). For the same compound, the Potency result in assay [17] and in assay [13] was “inactive” throughout. Besides, the activation in [14] is 1.82% (inactive).
Consider `N#Cc1ccccc1`, for which the compound was called inactive in [1], in assay [3], in assay [4], in assay [5], in [6] and in assay [7]. Moreover, the outcome in assay [16] and in assay [9] was inactive. The max response is -16.3% in assay [18], -9.04% in assay [8], 0.37% in assay [10] and 1.5% (inactive) in [11]. In addition, the Potency entry in assay [19], in assay [17] and in [13] was “inactive” throughout. In addition, the activity change % (negative = inhibition) in assay [12] is 1.08% (inactive). The activation was -1.56% (inactive) in assay [14] and 0.786% (inactive) in assay [15].
For the compound `CCOCCOCC`, the compound was classed as inactive in assay [1], in assay [3], in [4], in assay [5], in assay [6] and in [7]. Moreover, the compound was classed as inactive in assay [16] and in [9]. Besides, the max response is -23% in assay [18], -9.35% in assay [8], -9.02% in assay [10] and 1.41% (inactive) in assay [11]. Besides, the Potency result in [19], in assay [17] and in assay [13] was “inactive” throughout. Besides, the activity change % (negative = inhibition) in assay [12] was 12.3% (inactive). Also, the activation in [14] is 0.0371% (inactive); in assay [15], -0.436% (inactive).
As to `Nc1cccc(C(F)(F)F)c1`, the compound was classed as inactive in assay [1], in assay [4], in [16] and in assay [9]. Besides, the max response in assay [18] was 14.1% and 46.7%; in assay [8] it was 3.76% and -4.65%; in assay [10] it was -1.51% and -8.69%; in [11], 23% (inactive) and -15.4% (inactive). The Potency result in [19], in [17] and in assay [13] was “inactive” throughout. The activity change % (negative = inhibition) in assay [12] is 5.58% (inactive).
Consider `CC1CCC2CC1C2(C)C` (configuration not stated), for which the result in assay [1], in assay [4], in assay [5], in assay [16] and in assay [9] was inactive. In addition, the activation in [2] is -2.14% (inactive); in assay [14], -0.467% (inactive); in [15], -0.9% (inactive). Besides, the max response in [8] is -0.475%; in [10] it was 8.6%; in assay [11], 9.66% (inactive). The activity change % (negative = inhibition) in [12] is 12.3% (inactive). In addition, the Potency result in assay [17] and in [13] was “inactive” each time.
